From PubChem BioAssay (NCI)
The panel holds about 79,000 compounds, 15% with a hit somewhere; the sample as a whole holds those more often. Active and inactive are the calls of the source. Rule as the data show it: active = growth inhibition above about 70%; inactive = the rest.

How the values were obtained:
[1] = NCI Yeast Anticancer Drug Screen. Data for the rad52 strain (AID 147);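 also: 0% = growth of vehicle-treated control cultures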; details: S. cerevisiae rad52 mutant growth inhibition, stronger effect = higher value
Outline: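 Read-out: growth inhibition versus vehicle-treated controls. Cells were a DNA repair-deficient yeast strain treated with compounds.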

[2] = NCI Yeast Anticancer Drug Screen. Data for the wt1 strain (AID 149);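 also: 0% = growth of vehicle-treated wt1 cultures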; details: S. cerevisiae wt1 strain (SPY 50644) growth inhibition, stronger effect = higher value
Outline: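 wt1 yeast, compound-treated; % growth inhibition vs vehicle control.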

[3] = NCI Yeast Anticancer Drug Screen. Data for the rad50EPP+ strain (AID 151);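 also: 0% = growth of vehicle-treated control cultures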; details: S. cerevisiae rad50 mutant strain, stronger effect = higher value
Outline: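 Growth inhibition read against vehicle controls in rad50EPP+ yeast, a strain altered in DNA damage repair, after compound exposure.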

[4] = NCI Yeast Anticancer Drug Screen. Data for the mgt1 strain (AID 153); details: S. cerevisiae mgt1 mutant growth inhibition, stronger effect = higher value
Outline: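 mgt1 yeast grown with test compound; read-out is growth inhibition versus vehicle-treated cultures.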

[5] = NCI Yeast Anticancer Drug Screen. Data for the rad50 strain (AID 155);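 also: 0% = growth of vehicle-only cultures of the same strain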; details: S. cerevisiae rad50 strain growth inhibition, stronger effect = higher value
Outline: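 Genetically altered yeast (DNA repair pathway); compound treatment; growth inhibition vs vehicle ctrl.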

[6] = NCI Yeast Anticancer Drug Screen. Data for the mec2-1 strain (AID 157); details: S. cerevisiae mec2-1 strain, stronger effect = higher value
Outline: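 Yeast mec2-1 mutant treated with compound. Readout: growth inhibition vs vehicle controls.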

[7] = NCI Yeast Anticancer Drug Screen. Data for the rad14 strain (AID 159);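 also: 0% = growth of vehicle-treated control cultures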; details: S. cerevisiae rad14 strain growth inhibition, stronger effect = higher value
Outline: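 Test compounds were applied to a repair-deficient yeast strain. Its growth was then compared with that of cultures given vehicle alone, and inhibition was expressed relative to those controls.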

[8] = NCI Yeast Anticancer Drug Screen. Data for the sgs1 mgt1 strain (AID 161);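 also: 0% = growth of cultures given vehicle only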; details: S. cerevisiae sgs1 mgt1 strain, stronger effect = higher value
Outline: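 Mutant yeast exposed to compound; growth scored against vehicle-only wells.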

[9] = NCI Yeast Anticancer Drug Screen. Data for the CLN2oe strain (AID 163);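 also: 0% = growth of vehicle-only control cultures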; details: S. cerevisiae CLN2oe strain, stronger effect = higher value
Outline: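 Read-out: yeast growth inhibition, expressed relative to vehicle-only controls. The strain bears an engineered cell-cycle alteration.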

[10] = NCI Yeast Anticancer Drug Screen. Data for the cln2 rad14 strain (AID 165);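 also: 0% = growth equal to vehicle treated cultures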; details: S. cerevisiae cln2 rad14 strain, stronger effect = higher value
Outline: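 cln2 rad14 yeast strain; compound exposure; growth inhibition read vs vehicle controls.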

[11] = NCI Yeast Anticancer Drug Screen. Data for the bub3 strain (AID 167); details: S. cerevisiae bub3 mutant strain, stronger effect = higher value
Outline: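 Yeast carrying a defined mutation is treated with each compound, and growth is compared with that of vehicle-exposed cells to give inhibition.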

[12] = NCI Yeast Anticancer Drug Screen. Data for the wt2 strain (AID 169);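 also: 0% = growth of vehicle-treated yeast cultures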; details: S. cerevisiae wt2 strain growth inhibition, stronger effect = higher value
Outline: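 Read-out: growth inhibition versus vehicle-treated control cultures after compound exposure of the yeast strain.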

[13] = NCI Yeast Anticancer Drug Screen. Data for the mlh1 strain (AID 171);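 also: 0% = growth of vehicle-treated control cultures of the same strain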; details: S. cerevisiae mlh1 strain growth inhibition, stronger effect = higher value
Outline: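 Read-out: growth inhibition versus vehicle controls. Strain: engineered yeast with a defined DNA repair or cell cycle defect, compound-treated.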

[14] = NCI Yeast Anticancer Drug Screen. Data for the sgs1 strain (AID 173);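 also: 0% = growth of vehicle-only control cultures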; details: S. cerevisiae sgs1 mutant, stronger effect = higher value
Outline: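 Read-out: yeast growth inhibition relative to vehicle controls, following compound exposure of a strain with a defined DNA repair/cell cycle alteration.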

[15] = NCI Yeast Anticancer Drug Screen. Data for the mlh1 rad18 strain (AID 175); details: S. cerevisiae mlh1 rad18 strain growth inhibition, stronger effect = higher value
Outline: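 Yeast w/ defined DNA-repair lesions; compound exposure; growth vs vehicle controls → % inhibition.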

[16] = NCI Yeast Anticancer Drug Screen. Data for the rad18 strain (AID 177); details: S. cerevisiae rad18 mutant growth inhibition, stronger effect = higher value
Outline: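 Readout: growth inhibition vs vehicle controls. Cells: genetically altered yeast strain, DNA repair defect.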

[17] = at 5.0 µM (retest, dose inferred, filed as 0.5)
[18] = at 50.0 µM (retest, dose inferred, filed as 5.0)

Measured: growth inhibition

CSc1s[s+]c(SC)c1-c1ccccc1
active: [1]; at 100.0 µM 72% | [3]; at 33.0 µM 93% | [3]; at 100.0 µM 89% | [4]; at 100.0 µM 76% | [5]; at 50.0 µM 72.3% | [8]; [18] 73% | [11]; [18] 72% | [11]; at 100.0 µM 75% | [14]; at 100.0 µM 70% | [15]; at 50.0 µM 71.8% | [16]; at 100.0 µM 73%
inactive: [1]; at 1.2 µM 13% | [1]; at 3.7 µM 4% | [1]; at 11.0 µM 9% | [1]; at 33.0 µM 54% | [2]; at 1.2 µM 5% | [2]; at 3.7 µM 15% | [2]; at 11.0 µM 18% | [2]; at 33.0 µM 49% | [2]; at 100.0 µM 65% | [3]; at 1.2 µM 14% | [3]; at 3.7 µM 10% | [3]; at 11.0 µM 61% | [4]; at 1.2 µM 13% | [4]; at 3.7 µM 28% | [4]; at 11.0 µM 25% | [4]; at 33.0 µM 59% | [5]; at 1.2 µM -3% | [5]; at 3.7 µM 2% | [5]; [17] 28% | [5]; at 11.0 µM 11% | [5]; at 33.0 µM 58% | [5]; [18] 46% | [5]; at 100.0 µM 68% | [6]; at 1.2 µM 7% | [6]; at 3.7 µM -5% | [6]; [17] 48% | [6]; at 11.0 µM 1% | [6]; at 33.0 µM 51% | [6]; [18] 52% | [6]; at 50.0 µM 60.6% | [6]; at 100.0 µM 59% | [7]; at 1.2 µM -31% | [7]; at 3.7 µM -23% | [7]; at 11.0 µM -21% | [7]; at 33.0 µM 21% | [7]; at 100.0 µM 59% | [8]; [17] -6% | [9]; at 1.2 µM 9% | [9]; at 3.7 µM 12% | [9]; at 11.0 µM 4% | [9]; at 33.0 µM 34% | [9]; at 100.0 µM 42% | [10]; [17] 26% | [10]; [18] 59% | [11]; at 1.2 µM 9% | [11]; at 3.7 µM 12% | [11]; [17] 36% | [11]; at 11.0 µM 24% | [11]; at 33.0 µM 66% | [12]; at 1.2 µM -26% | [12]; at 3.7 µM -19% | [12]; at 11.0 µM -34% | [12]; at 33.0 µM 39% | [12]; at 100.0 µM 68% | [13]; at 1.2 µM -35% | [13]; at 3.7 µM -23% | [13]; at 11.0 µM -14% | [13]; at 33.0 µM 52% | [13]; at 100.0 µM 13% | [14]; at 1.2 µM -20% | [14]; at 3.7 µM -29% | [14]; at 11.0 µM -15% | [14]; at 33.0 µM 47% | [15]; [17] 34% | [15]; [18] 56% | [16]; at 1.2 µM 3% | [16]; at 3.7 µM 14% | [16]; at 11.0 µM 22% | [16]; at 33.0 µM 63%

Cc1cc(C(C)(C)CC(C)(C)C)cc(O)c1O
inactive: [1]; at 1.2 µM 12% | [1]; at 3.7 µM 34% | [2]; at 1.2 µM -19% | [2]; at 3.7 µM 9% | [3]; at 1.2 µM 44% | [3]; at 3.7 µM 69% | [4]; at 1.2 µM 23% | [4]; at 3.7 µM 40% | [5]; at 1.2 µM -7% | [5]; at 3.7 µM 12% | [5]; at 11.0 µM 69% | [6]; at 1.2 µM 29% | [6]; at 3.7 µM 37% | [8]; [17] 4% | [9]; at 1.2 µM 2% | [9]; at 3.7 µM 35% | [10]; [17] 37% | [11]; at 1.2 µM 1% | [11]; at 3.7 µM 19% | [11]; [17] 21% | [12]; at 1.2 µM 2% | [12]; at 3.7 µM 27% | [12]; at 100.0 µM 54% | [13]; at 1.2 µM 6% | [13]; at 3.7 µM 20% | [14]; at 1.2 µM 14% | [14]; at 3.7 µM 35% | [16]; at 1.2 µM 5% | [16]; at 3.7 µM 23%
active: [1]; at 11.0 µM 77% | [1]; at 33.0 µM 96% | [1]; at 100.0 µM 98% | [2]; at 11.0 µM 70% | [2]; at 33.0 µM 94% | [2]; at 100.0 µM 98% | [3]; at 11.0 µM 79% | [3]; at 33.0 µM 83% | [3]; at 100.0 µM 88% | [4]; at 11.0 µM 87% | [4]; at 33.0 µM 97% | [4]; at 100.0 µM 98% | [5]; [17] 95% | [5]; at 33.0 µM 93% | [5]; [18] 99% | [5]; at 50.0 µM 92% | [5]; at 100.0 µM 97% | [6]; [17] 97% | [6]; at 11.0 µM 72% | [6]; at 33.0 µM 95% | [6]; [18] 100% | [6]; at 50.0 µM 91.9% | [6]; at 100.0 µM 99% | [8]; [18] 97% | [9]; at 11.0 µM 81% | [9]; at 33.0 µM 97% | [9]; at 100.0 µM 98% | [10]; [18] 95% | [11]; at 11.0 µM 74% | [11]; at 33.0 µM 97% | [11]; [18] 99% | [11]; at 100.0 µM 98% | [12]; at 11.0 µM 71% | [12]; at 33.0 µM 89% | [13]; at 11.0 µM 85% | [13]; at 33.0 µM 88% | [13]; at 100.0 µM 99% | [14]; at 11.0 µM 82% | [14]; at 33.0 µM 92% | [14]; at 100.0 µM 97% | [15]; [17] 83% | [15]; [18] 100% | [15]; at 50.0 µM 92% | [16]; at 11.0 µM 88% | [16]; at 33.0 µM 96% | [16]; at 100.0 µM 98%

COC(=O)/C=C1/OC(c2ccc(Br)cc2)=C(Br)C1=O
inactive: [1]; at 1.2 µM -25% | [1]; at 3.7 µM -22% | [1]; at 11.0 µM -18% | [1]; at 33.0 µM -7% | [1]; at 100.0 µM 38% | [2]; at 1.2 µM -16% | [2]; at 3.7 µM -13% | [2]; at 11.0 µM -29% | [2]; at 33.0 µM -11% | [2]; at 100.0 µM 16% | [3]; at 1.2 µM -6% | [3]; at 3.7 µM -7% | [3]; at 11.0 µM 0% | [3]; at 33.0 µM 59% | [4]; at 1.2 µM 3% | [4]; at 3.7 µM 3% | [4]; at 11.0 µM -7% | [4]; at 33.0 µM 7% | [5]; at 1.2 µM -35% | [5]; at 3.7 µM -28% | [5]; [17] 3% | [5]; at 11.0 µM -5% | [5]; at 33.0 µM -11% | [5]; [18] 36% | [5]; at 50.0 µM 17.6% | [5]; at 100.0 µM 65% | [7]; at 1.2 µM -4% | [7]; at 3.7 µM -16% | [7]; at 11.0 µM -15% | [7]; at 33.0 µM -21% | [8]; [17] 12% | [8]; [18] 16% | [10]; [17] 2% | [10]; [18] 14% | [10]; at 50.0 µM 33.8% | [11]; at 1.2 µM 20% | [11]; at 3.7 µM 6% | [11]; [17] 32% | [11]; at 11.0 µM -12% | [11]; [18] 40% | [12]; at 1.2 µM -25% | [12]; at 3.7 µM -22% | [12]; at 11.0 µM -20% | [13]; at 1.2 µM -18% | [13]; at 3.7 µM -4% | [13]; at 11.0 µM -14% | [13]; at 33.0 µM -12% | [13]; at 100.0 µM 27% | [14]; at 1.2 µM -18% | [14]; at 3.7 µM -16% | [14]; at 11.0 µM -17% | [14]; at 33.0 µM -27% | [14]; at 100.0 µM 16% | [15]; [17] 11% | [15]; [18] 49% | [16]; at 1.2 µM -30% | [16]; at 3.7 µM -14% | [16]; at 11.0 µM -12% | [16]; at 33.0 µM 41%
active: [3]; at 100.0 µM 97% | [4]; at 100.0 µM 87% | [7]; at 100.0 µM 78% | [8]; at 50.0 µM 86.2% | [11]; at 33.0 µM 70% | [11]; at 50.0 µM 72.8% | [11]; at 100.0 µM 95% | [12]; at 33.0 µM 76% | [12]; at 100.0 µM 95% | [16]; at 100.0 µM 92%
